# Assay outcomes from PubChem BioAssay.
# Compounds with a hit are over-represented: about 0.97% of the library has one in this group of screens.
# Bfl-1 A1 inh: caspase 3/7 activation in MEF A1-2A-BIM cells, primary screen, A1 inhibitor project, cell-based, luminescence, HTS. Caspase-Glo 3/7 luminescence, 3 h; percent of clofoctol response, vehicle zero. caspase activation, % (no concentration beside the values). 0.066% of 330,000 active. AID 2462, 2010;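 active = over half of replicate activation scores above 10%, or exactly half above 10 with the replicate mean above 10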
# TLR9-MyD88 inh: inhibitors of TLR9-MyD88 association in cells, primary screen, cell-based, CHO, BLA complementation, fluorescence; 0.21% of 340,000 active; inhibition, % at 4.98 µM; CCF4 FRET ratio; Toll-like receptor 9 (Homo sapiens) + Myeloid differentiation primary response protein …;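 active = inhibition above the mean over all tested compounds plus 3 SD, cut at about 21% in these data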;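 also: 0% = DMSO only wells and 100% = clavulanate BLA inhibitor control wells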
# TLR4 MyD88 comp: inhibitors of TLR4-MyD88 association in cells, primary screen, cell-based, HeLa CL3-4, BLA complementation, FRET ratio. Toll-like receptor 4 (Homo sapiens) + Myeloid differentiation primary response protein …. HeLa CL3-4 TLR4/MyD88 BLA complementation. inhibition, % at 8.4 µM. 0.18% of 200,000 active. AID 861, 2007; in the data active = inhibition above about 25%;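 also: 0% = vehicle and 100% = reference inhibitor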
# NOD2-RIPK2 inh: NOD2-RIPK2 binding disruptors in cells, primary screen, fluorescence, CHO cells, BLA complementation | AID 624267, 2012 | inhibition, % at 4.98 µM | Receptor-interacting serine/threonine-protein kinase 2 (Homo sapiens), O43353 | CCF4 ratio | 0.38% of 360,000 active; in the data active = inhibition above about 21%;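 also: 0% = vehicle only and 100% = reference blocker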
# NTR1 agonist: agonists of human NTR1, primary screen, imaging, U2OS cells, beta-arrestin-GFP, high content | Neurotensin receptor type 1 (Homo sapiens), P30989 | 0.17% of 330,000 active | activation, % at 20 µM | AID 493036, 2011 | NTR1-U2OS beta-arrestin-GFP spot imaging, agonist mode;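 active = activation at or above 40% of the spot to cytoplasm intensity ratio, with at least 20 cells analyzed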;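 also: 0% = DMSO without peptide and 100% = 100 nM NTR1 peptide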
# Beta2AR agonist: beta2AR agonists driving receptor internalization, primary screen, cell-based, FAP fluorogen, flow cytometry | Beta-2 adrenergic receptor (Homo sapiens), P07550 | Am2.2-beta2AR cells | response, % (test concentration not listed) | 0.43% of 340,000 active | AID 504454, 2011;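 active = response above a set limit, near 3 SD of response in nonfluorescent compounds, cut at about 42% in these data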
# Target sequence (P07550 whole entry, looked up): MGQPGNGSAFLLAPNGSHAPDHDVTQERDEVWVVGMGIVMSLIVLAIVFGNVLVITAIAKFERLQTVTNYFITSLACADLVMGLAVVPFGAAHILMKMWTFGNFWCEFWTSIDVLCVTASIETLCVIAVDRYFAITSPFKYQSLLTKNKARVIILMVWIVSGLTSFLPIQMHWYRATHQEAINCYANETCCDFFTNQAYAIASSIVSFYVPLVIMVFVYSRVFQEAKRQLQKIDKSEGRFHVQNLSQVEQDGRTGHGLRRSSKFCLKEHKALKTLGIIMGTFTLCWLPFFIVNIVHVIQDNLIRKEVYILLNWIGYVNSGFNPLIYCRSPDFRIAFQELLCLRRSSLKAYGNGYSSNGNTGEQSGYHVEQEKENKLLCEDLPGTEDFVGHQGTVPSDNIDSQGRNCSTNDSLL
# Beta2AR ag CP1: beta2AR agonists via receptor internalization, confirmation, cell-based, FAP fluorogen, flow cytometry, single point, cherry pick 1. shares compounds with Beta2AR agonist. Am2.2-beta2AR cells, FAP surface receptor; stronger effect = lower value. percent response (surface receptor), % at 10 µM. 25% of 1,100 active;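 active = surface receptor percent response at or below 58%, roughly 3 SD from nonfluorescent compounds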
# B2AR FAP counter: flagged in Am2.2 fluorescence counterscreen for beta-2AR agonists; 1,100 tested, under 10 active; shares compounds with Beta2AR agonist; AID 588765; Am2.2 cells, FAP fluorogen flow cytometry; stronger effect = lower value; calls only at 10 µM;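 active = percent response below a set limit in fluorescence channel 1 and below 50% in channel 8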
# Starred values were filed as active, the others as inactive; i = inactive; . = no result given; ! = not confirmed by another sample.
SMILES,Bfl-1 A1 inh,TLR9-MyD88 inh,TLR4 MyD88 comp,NOD2-RIPK2 inh,NTR1 agonist,Beta2AR agonist,Beta2AR ag CP1,B2AR FAP counter
Cc1ccc(-c2ccc(CN3C(C(C)C)C(=O)N(Cc4cn(CCC5OCCO5)nn4)CCS3(=O)=O)cc2)c(C)c1 (stereo not given),.,.,.,-9,.,.,.,.
Cc1nc2ccccc2nc1OCc1ccccc1,0,7,-15,-5,1,2,.,.
Cc1ccc(F)cc1NCC(=O)Nc1ccc(Br)cc1,0,-33,9,1,1,80*,110,i
COC(=O)c1ccc(C(=O)OC)c(-n2c(=O)c3ccccc3c3ccccc3c2=O)c1,0,-6,-9,-5,26,54*,105,i
COc1cccc(C(=O)N=c2sc3c(C)ccc(OC)c3n2C)c1,-9,8,.,1,10,-10,.,.
COc1ccc(C2/C=C\CN(C(=O)c3ccccc3)[C@H](Cc3ccccc3)C(=O)N2Cc2ccc(F)cc2)cc1 (stereo not given in full),0,-6,.,1,1,12,105,i
CN1CCN(Cc2cc(COCc3ccccc3)c3cccnc3c2O)CC1,0,10,4,5,11,28,90,i
COc1ccc(C(OCC(O)CNC(C)c2ccccc2)c2ccc(OC)cc2)cc1 (stereo not given),0,0,.,3,5,51*,114,i
COc1ccc(/C(O)=C2\C(=O)C(=O)N(c3cc(C)on3)C2c2ccccc2OC)cc1 (stereo not given),1,-5,-1,-1,0,50*,112,i
O=C(CN1CCc2ccccc2C1)Nc1ccccc1N1CCCCCC1,-1,-2,-12,-4,20,110*,97,i
Cc1cc(C)n(-c2nc(SCC(=O)Nc3nccs3)c3c4c(sc3n2)COC(C)(C)C4)n1,0,-2,0,-3,8,93*,77,i
COCCCNC(=O)CN(c1cccc(Cl)c1C)S(C)(=O)=O,0,-15,2,9,1,-18,.,.
CC(C)c1ccc2c(c1)CC[C@H]1[C@](C)(CN)CCC[C@]21C,.,-6,.,-2,.,50*!,79,i
CN(C)CCCNc1oc(-c2ccccc2Cl)nc1S(=O)(=O)c1ccccc1,2,-13,.,0,0,7,.,.
O=C(CN(c1cccc(C(F)(F)F)c1)S(=O)(=O)c1ccc(Cl)c([N+](=O)[O-])c1)NCc1ccccc1Cl,0,4,-2,18,9,23,.,.
CCC1CCCCN1CCCNC(=O)c1ccc(/C=C2/Sc3ccccc3NC2=O)cc1 (stereo not given),1,4,.,10,12,44*,108,i
c1ccc(CN2CCC(CNc3ncnc4ccccc34)C2)cc1 (stereo not given),.,1,.,-8,.,-18,.,.
Cc1ccc(S(=O)(=O)N2CCN(C(=O)CSc3ccc(F)cc3)CC2)cc1,1,4,.,-4,-2,13,.,.
COC(=O)C1=NN(c2cccc3ccccc23)C2C(=O)N(c3ccccc3OC)C(=O)C12 (stereo not given),-1,.,.,7,18,4,.,.
Cc1ccc(OCc2cc(C(=O)NCc3cnn(-c4cccc(F)c4)c3)no2)cn1,1,-1,.,11,0,97*,16*,i
O=C(Nc1cccc([N+](=O)[O-])c1)Nc1cccc([N+](=O)[O-])c1,0,-4,-12,-11,4,-6,.,.
Cc1ccc(-n2c3nc(=O)[nH]c(=O)c-3cc3cc([N+](=O)[O-])ccc32)cc1,0,0,11,0,6,51*,108,i
CN(C)S(=O)(=O)c1ccc2c(c1)C(=NO)c1cc(S(=O)(=O)N(C)C)ccc1-2,1,-1,.,-2,1,-1,.,.
O=C(N/N=C/c1ccccc1O)C1SCCCS1,-2,-9,2,-9,-1,-1,.,.
CSCC[C@H](NC(=O)OC(C)(C)C)C(=O)N/N=C/c1ccc2nccnc2c1,0,1,.,-3,0,0,.,.
SMILES,Bfl-1 A1 inh,TLR9-MyD88 inh,TLR4 MyD88 comp,NOD2-RIPK2 inh,NTR1 agonist,Beta2AR agonist,Beta2AR ag CP1,B2AR FAP counter
COc1ccc(C(=O)CCN2CCc3cc(OC)c(OC)cc3C2)cc1,1,-3,2,-8,1,-1,.,.
Nc1ccc(-n2nc3ccccc3n2)cc1,-3,-14,.,-6,0,3,.,.
COc1cccc(C2=CC(c3ccccc3)n3nnnc3N2)c1 (stereo not given),1,8,0,4,.,-3,.,.
CCOC(=O)c1ccc(NC(=O)c2ccccc2[N+](=O)[O-])cc1,0,7,-24,-2,-1,1,.,.
CCOC(=O)N1CCN(Cc2c(F)cccc2F)CC1,0,-7,4,-11,2,51*,101,i
COc1ccc(/C=C(\NC(=O)c2ccco2)C(=O)N2CCOCC2)cc1,0,-4,.,-4,3,-5,.,.
O=C(Nc1ccccc1N1CCCCC1)c1ccc(F)c(S(=O)(=O)N2CCOCC2)c1,0,5,.,-4,10,27,.,.
C=CCn1c(CCNC(=O)c2cccs2)nnc1SCC(=O)c1ccc(Br)cc1,0,-1,5,6,2,98*,19*,i
O=C(N/N=C/c1cccnc1)c1cccc(NC(=O)c2cccc(Br)c2)c1,0,-11,.,-2,0,23,.,.
COCC(C)NC(=O)CCS(=O)(=O)c1nc(-c2ccc(OC)cc2)cc(C(F)(F)F)n1 (stereo not given),0,-9,-5,-10,15,53*,25*!,i
CCOc1ccccc1C(=O)Nc1ccc2nc(N3CCN(c4ncccn4)CC3)cc(C)c2c1,0,.,-3,.,13,.,.,.
CCOC(=O)c1c(NC(=O)COc2ccccc2OCC)sc2c1CC(C)(C)NC2(C)C,1,-1,.,1,6,62*,59,i
Cn1c(SCC(=O)NCC2CCCO2)ncc(C(=O)Nc2ccc(F)cc2)c1=O (stereo not given),1,-14,.,2,8,46*,98,i
